Results filed as inconclusive are left out. The source made the active and inactive calls. Unless noted, calls come from the whole dose curve; as a rule, active = well fitted curve in the direction sought with a large enough effect; inconclusive = small, poorly fitted or top-dose-only effect, or another doubt; inactive = no such curve, though single readings can be large; an effect the other way counts as inactive or inconclusive.

The target in one assay is Furin (Homo sapiens) (UniProt P09958). In words: Furin counterscreen qHTS for Zika virus inhibitors (AID 1347149).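 Note: purified recombinant full-length human furin enzyme at 5 nM; fluorescence gain from furin cutting a BOC-RVRR-AMC peptide substrate over 15 min; top concentration of the series differs between compounds; plate controls were no-inhibitor control for no effect and no-enzyme control for full effect; nearly all actives have a fitted effect of over 70% in size.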 In a few lines:
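Counterscreen measures cleavage of 2 microM BOC-RVRR-AMC, below its ~15 microM Km, by 5 nM full-length human furin at pH 7.0 after a 15-min compound preincubation. Inhibition derives from the 15-min fluorescence increase at 37C.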
(Counterscreens check selectivity or assay interference.)

Assay [1] in a line: ZIKV-mCherry secondary qHTS for Zika virus inhibitors (AID 1347158). For activity change, negative = inhibition: top concentration of the series differs between compounds. Note: potency is the fitted concentration of half-maximal effect. In outline: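 Percent infection is the share of Hoechst-identified Vero nuclei with mCherry signal above 450 RFU (3 SD over negative controls). Cells were infected with recombinant ZIKV-mCherry at MOI 1 after compound addition and imaged 48–72 h later.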
Assay [2] relates to Zika virus NS2B-NS3 protease (linked construct). In words: 384 well plate NINDS Rhodamine confirmatory qHTS for Zika virus inhibitors (AID 1347164).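 Note: fluorescence from protease cleavage of Ac-LKRR-rhodamine 110 substrate; potency is the fitted concentration of half-maximal effect; nearly all actives have a fitted effect of over 65% in size.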 In a few lines:
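Linked NS2B-NS3 protease (final 5, 30 or 60 nM) preincubated ~15 minutes with compounds, then 10 microM Ac-LKRR-Rhodamine 110 added. Fluorescence (485/538 nm) read after 25 minutes at room temperature, normalized to no-enzyme and no-inhibitor controls.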
A general note: qHTS replaces the single test concentration by a dilution series.

The nature of assay [3]: Tertiary RLuc qRT-PCR qHTS assay for Zika virus inhibitors (AID 1347169). Note: nearly all actives have a fitted effect of over 55% in size. Note: potency is the fitted concentration of half-maximal effect. In a few lines: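 Vero cells (1,000/well) infected with recombinant ZIKV-RLuc (Cambodian) at MOI 1-2 after compound addition, 48-72 hrs at 37 degrees C. Live-cell Renilla luciferase substrate added; luminescence read after 1-1.5 hrs.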
A general note: Quantitative PCR measures a nucleic acid by following its amplification.

In assay [4] the target is Rap guanine nucleotide exchange factor 3 (Homo sapiens) (UniProt O95398). In words: Confirmatory qHTS for antagonist of cAMP-regulated guanine nucleotide exchange factor 3 (EPAC1) (AID 1645880). Note: nearly all actives have a fitted effect of over 55% in size. Note: potency is the fitted concentration of half-maximal effect. In a few lines:
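Released BODIPY-GDP fluoresces less than Rap1-bound BODIPY-GDP; the signal is followed at 480/540 nm at 5-min intervals over 30 min, after 5 min at room temperature. Reactions contain 100 nM EPAC1, 250 nM RAP1B-BODIPY-GDP and 50 uM GDP; results are normalized to ATA and DMSO.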

Assay [5] has the same target. In words: Confirmatory qHTS for agonist of cAMP-regulated guanine nucleotide exchange factor 3 (EPAC1) (AID 1645881).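 Note: EPAC1 catalysed release of BODIPY-GDP from Rap1B seen as fluorescence loss; 100% = effect of cAMP agonist control; nearly all actives have a fitted effect of over 75% in size.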
Assay [6] deals with Rap guanine nucleotide exchange factor 4 (Homo sapiens) (UniProt Q8WZA2). Description: Confirmatory qHTS for agonist of cAMP-regulated guanine nucleotide exchange factor 4 (EPAC2) (AID 1645884).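 Note: nucleotide exchange releases bodipy-GDP from Rap1 and this lowers its fluorescence; % is set by controls: 0 for no effect and ±100 for the full control effect; nearly all actives have a fitted effect of over 65% in size.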
Rap guanine nucleotide exchange factor 4 (Homo sapiens), sequence (Q8WZA2 whole entry, looked up): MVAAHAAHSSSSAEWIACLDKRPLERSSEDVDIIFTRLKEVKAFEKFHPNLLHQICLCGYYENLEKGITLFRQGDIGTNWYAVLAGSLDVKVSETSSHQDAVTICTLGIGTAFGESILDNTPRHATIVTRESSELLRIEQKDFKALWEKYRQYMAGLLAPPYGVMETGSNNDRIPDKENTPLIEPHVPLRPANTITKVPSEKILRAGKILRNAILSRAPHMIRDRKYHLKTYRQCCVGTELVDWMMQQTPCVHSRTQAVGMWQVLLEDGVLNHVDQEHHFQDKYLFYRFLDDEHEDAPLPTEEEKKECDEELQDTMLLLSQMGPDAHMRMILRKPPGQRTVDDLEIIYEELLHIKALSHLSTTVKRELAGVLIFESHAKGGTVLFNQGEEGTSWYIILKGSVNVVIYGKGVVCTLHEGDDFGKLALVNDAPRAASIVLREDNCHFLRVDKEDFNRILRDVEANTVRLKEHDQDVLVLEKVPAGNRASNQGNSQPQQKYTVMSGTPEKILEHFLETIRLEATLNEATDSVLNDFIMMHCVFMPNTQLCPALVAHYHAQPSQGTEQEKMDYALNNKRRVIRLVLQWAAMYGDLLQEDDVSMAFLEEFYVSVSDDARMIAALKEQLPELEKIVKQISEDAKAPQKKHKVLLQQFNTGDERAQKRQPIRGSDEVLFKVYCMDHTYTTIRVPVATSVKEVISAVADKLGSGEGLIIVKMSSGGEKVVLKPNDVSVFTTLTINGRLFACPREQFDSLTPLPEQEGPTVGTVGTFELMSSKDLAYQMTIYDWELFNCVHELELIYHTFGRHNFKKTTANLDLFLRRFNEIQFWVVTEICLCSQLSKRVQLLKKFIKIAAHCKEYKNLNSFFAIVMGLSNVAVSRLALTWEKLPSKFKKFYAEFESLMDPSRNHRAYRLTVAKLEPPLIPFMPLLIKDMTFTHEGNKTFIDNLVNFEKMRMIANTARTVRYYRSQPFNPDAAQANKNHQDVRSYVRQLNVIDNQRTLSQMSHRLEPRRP
For assay [7] the target is unchanged. In words: Confirmatory qHTS for antagonist of cAMP-regulated guanine nucleotide exchange factor 4 (EPAC2) (AID 1645885). Note: nearly all actives have a fitted effect of over 25% in size.
Assay [8] has as its target Rap guanine nucleotide exchange factor 3 (Homo sapiens) (UniProt O95398). Description: Counterscreen qHTS for antagonist of cAMP-regulated guanine nucleotide exchange factor 3 (EPAC1) (AID 1645888). Note: % of control where 0% means no effect. In a few lines: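 Rap1B-BODIPY-GDP 250 nM + GDP 50 uM; cpds 7-pt, final 9.74 nM–152 uM (activator mode) or from 7.32 nM upwards (inhibitor mode); RT; FI 480/540 nm at 5 and 30 min, then ± cAMP, reread.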

The subject of assay [9] is Zika virus NS2B-NS3 protease. In words: Primary screen GU AMC qHTS for Zika virus inhibitors (AID 1347154).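 Note: 0% = no-inhibitor control and -100% = no-enzyme control; nearly all actives have a fitted effect of over 70% in size.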 In a few lines: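 Fluorogenic AMC-substrate cleavage by noncovalent NS2B-NS3 protease complex (25 nM, pH 8.0 Tris buffer with Tween 20) followed for 15 minutes at room temperature (~20% conversion). Percent inhibition from ex340/em450 signal change, fitted by 4-parameter Hill equation.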

Assay [10] deals with Cytochrome P450 3A4 (Homo sapiens) (UniProt P08684). Description: qHTS Assay for Inhibitors and Substrates of Cytochrome P450 3A4 (AID 884). Note: % is set by controls: 0 for no effect and ±100 for the full control effect; nearly all actives have a fitted effect of over 50% in size. In a few lines:
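Luminescent readout of luciferin produced by CYP3A4 (20 nM) dealkylation of Luciferin-PPXE, 25 uM (its KM). NADPH-driven reaction ran 60 min at RT after 10 min compound preincubation; data scaled to 57 uM ketoconazole as 100% inhibition.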

Assay [11] is described as follows: Confirmation and Secondary Assay for Modulators of Hemoglobin Beta Chain Splicing at IVS2 654 locus (AID 910).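 Note: HeLa cells stably carrying EGFP split by mutant beta-globin IVS2-654 intron; per-well total GFP intensity by laser scanning cytometry after 2-day treatment; % of control where 0% means no effect.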 In a few lines:
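Readout: per-well total peak green fluorescence (488 nm ex, 500–520 nm em) from objects 5–250 µm, reflecting correct splicing of an EGFP-654 reporter. Compounds were applied for 2 days at 37 °C to overnight-plated HeLa EGFP-654 cells; controls were DMSO and 500 nM IVS2-654 PNA.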

Assay [12] is described as follows: Confirmation and Secondary Assay for Modulators of Hemoglobin Beta Chain Splicing at IVS2 705 locus (AID 930).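 Note: HeLa cells stably expressing the EGFP-705 splicing reporter; GFP fluorescence per well restored by corrected splicing of the IVS2-705 intron in EGFP; % of control where 0% means no effect.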 In a few lines: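 Secondary splice-site specificity test uses HeLa expressing CMV-driven EGFP interrupted by IVS2-705; cells were treated 2 days at 37C with 500 nM antisense PNA as positive control.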
A short description of assay [13]: qHTS Assay for Lipid Storage Modulators (AID 1519; calls by dose curve). The note with it: Drosophila S3 cells, BODIPY lipid droplet/cell ratio, laser cytometry, cells loaded with oleic acid. In outline: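 Cells seeded at 5,000 per well were treated with compounds over a concentration series and loaded with oleic acid (400 uM, as added). Lipid droplet fluorescence (488 nm excitation, 500-530 nm channel) was read by laser-scanning cytometry and normalized to 20 uM Triacsin C.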

Assay [14] deals with Ubiquitin carboxyl-terminal hydrolase 1 (Homo sapiens) (UniProt O94782). Description: Inhibitors of USP1/UAF1: Pilot qHTS (AID 504865). Note: potency is the fitted concentration of half-maximal effect; nearly all actives have a fitted effect of over 35% in size. In outline: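 USP1/UAF1 complex at 1 nM preincubated 15 min at room temperature with compound, then Ub-Rho substrate added at 150 nM final. Fluorescence (480/540 nm) read kinetically in 50 mM HEPES pH 7.8, 0.5 mM EDTA, 1 mM TCEP, 0.1 mg/ml BSA, 0.01% Tween-20.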
Ubiquitin carboxyl-terminal hydrolase 1 (Homo sapiens), sequence (O94782 whole entry, looked up): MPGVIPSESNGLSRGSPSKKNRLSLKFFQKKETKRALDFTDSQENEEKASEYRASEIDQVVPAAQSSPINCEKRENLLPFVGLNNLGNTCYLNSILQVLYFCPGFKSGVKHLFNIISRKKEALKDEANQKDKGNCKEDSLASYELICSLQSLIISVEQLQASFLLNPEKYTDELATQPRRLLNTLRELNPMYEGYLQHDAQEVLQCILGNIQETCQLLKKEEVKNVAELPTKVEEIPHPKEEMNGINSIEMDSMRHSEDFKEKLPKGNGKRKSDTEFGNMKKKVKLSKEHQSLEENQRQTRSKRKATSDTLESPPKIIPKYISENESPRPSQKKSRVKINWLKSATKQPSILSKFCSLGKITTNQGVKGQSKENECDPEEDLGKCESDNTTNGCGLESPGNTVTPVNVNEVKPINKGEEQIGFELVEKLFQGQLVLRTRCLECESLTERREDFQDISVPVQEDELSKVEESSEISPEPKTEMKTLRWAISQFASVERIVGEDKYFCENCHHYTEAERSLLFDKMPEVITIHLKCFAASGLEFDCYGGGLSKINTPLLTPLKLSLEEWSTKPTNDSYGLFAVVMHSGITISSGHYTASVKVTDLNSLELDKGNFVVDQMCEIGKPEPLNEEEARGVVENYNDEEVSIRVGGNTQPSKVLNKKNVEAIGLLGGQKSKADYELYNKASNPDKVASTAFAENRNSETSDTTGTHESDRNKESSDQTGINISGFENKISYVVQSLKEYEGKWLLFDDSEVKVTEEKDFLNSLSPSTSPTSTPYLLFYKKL

Assay [15] relates to Zika virus NS2B-NS3 protease (unlinked complex). Description: Confirmatory screen GU AMC qHTS for Zika virus inhibitors (AID 1347153).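 For Potency: enzyme at 25 nM with substrate at 10 µM below its Km of 18.3 µM; potency is the fitted concentration of half-maximal effect.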 Note: nearly all actives have a fitted effect of over 70% in size. In outline: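 Compounds were preincubated 15 min at room temperature with 25 nM noncovalent NS2B-NS3 protease at pH 8.0; AMC substrate added at 10 microM and 15-min fluorescence gain (340/450 nm) converted to percent inhibition, fitted 4-parameter.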

Assay [16] can be described thus: Confirmatory screen NINDS Rhodamine qHTS for Zika virus inhibitors (AID 1347161). Note: potency is the fitted concentration of half-maximal effect; nearly all actives have a fitted effect of over 60% in size. In a few lines: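 Rhodamine110-peptide cleavage (1.5 µM substrate) by 25 nM linked NS2B-NS3 enzyme at pH 8.0 (Tris, Tween 20), after 15 min RT preincubation with compounds; 15-min fluorescence change normalized to controls and Hill-fitted.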
The test system of assay [17] is Zika virus NS2B-NS3 protease (linked). In words: 384 well plate NINDS AMC confirmatory qHTS for Zika virus inhibitors (AID 1347163). Note: potency is the fitted concentration of half-maximal effect; nearly all actives have a fitted effect of over 50% in size. In a few lines:
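Fluorescence at 355/460 nm was read after 25 minutes of cleavage of 30 microM Ac-VKTGKR-AMC at room temperature, in the dark. Before substrate addition, compounds (up to 1 mM final) sat ~15 minutes with 5, 30 or 60 nM linked protease. Signals were normalized to no-enzyme and no-inhibitor wells.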

Assay [18] can be described thus: Vero cells viability qHTS for Zika virus inhibitors (AID 1347167). Note: % is set by controls: 0 for no effect and ±100 for the full control effect. In outline:
(§1)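 Luminescent ATP readout (CellTiter Glo) after 30 min at 37 degrees C gives viability; cells in DMEM + 4% FBS were treated 24 to 48 hours with compound, following overnight attachment.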

Assay [19] can be described thus: HepG2 cells viability qHTS for Zika virus inhibitors (AID 1347168). Note: % is set by controls: 0 for no effect and ±100 for the full control effect. In outline:
as §1

Assay [20] can be described thus: Primary qHTS for small molecule stabilizers of the endoplasmic reticulum resident proteome: Secreted ER Calcium Modulated Protein (SERCaMP) assay (AID 1508630). Note: % is set by controls: 0 for no effect and ±100 for the full control effect. In outline: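 The SH-SY5Y reporter protocol was run at 3 concentrations up to 38.3 uM (primary) or 11 concentrations (follow-up): 16 h compound, 100 nM thapsigargin for 4 h, then extracellular luciferase luminescence.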

The test system of assay [21] is Zika virus NS2B-NS3 protease (linked construct). In words: Confirmatory screen NINDS AMC qHTS for Zika virus inhibitors (AID 1347152).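 For activity change, negative = inhibition: AMC fluorescence gain from cleaved Bz-Nle-KRR-AMC substrate over 15 min; top concentration of the series differs between compounds; 0% = no-inhibitor control and -100% = no-enzyme control.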 Note: nearly all actives have a fitted effect of over 70% in size. Note: potency is the fitted concentration of half-maximal effect. In outline: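 Linked NS2B-NS3 protease, 1 nM, in 10 mM Tris-HCl pH 8.0, 0.01% Tween 20; compounds preincubated 15 min at room temperature. Nle-KRR-AMC 10 microM (Km 18.3 µM); 15-min fluorescence change (340/450 nm) fitted to 4-parameter Hill.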

Assay [22] has as its target Calcium and integrin-binding protein 1 (Homo sapiens) (UniProt Q99828). Description: Primary qHTS for Identification of Calcium Integrin Binding Protein 1 (CIB1) Competitor (AID 1508620).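 Note: GST tagged CIB1 binding a fluorescein labelled alphaIIb integrin peptide tracer; top concentration of the series differs between compounds; % is set by controls: 0 for no effect and ±100 for the full control effect.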 In a few lines: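 CIB1-GST (1 uM final) and compound incubated 15 min at room temperature before adding FITC-alphaIIb peptide tracer (100 nM final). Competition for binding read by fluorescence polarization (ex 480, em 540) after another 15 min at room temperature.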

Rap guanine nucleotide exchange factor 3 (Homo sapiens), sequence (O95398 whole entry, looked up): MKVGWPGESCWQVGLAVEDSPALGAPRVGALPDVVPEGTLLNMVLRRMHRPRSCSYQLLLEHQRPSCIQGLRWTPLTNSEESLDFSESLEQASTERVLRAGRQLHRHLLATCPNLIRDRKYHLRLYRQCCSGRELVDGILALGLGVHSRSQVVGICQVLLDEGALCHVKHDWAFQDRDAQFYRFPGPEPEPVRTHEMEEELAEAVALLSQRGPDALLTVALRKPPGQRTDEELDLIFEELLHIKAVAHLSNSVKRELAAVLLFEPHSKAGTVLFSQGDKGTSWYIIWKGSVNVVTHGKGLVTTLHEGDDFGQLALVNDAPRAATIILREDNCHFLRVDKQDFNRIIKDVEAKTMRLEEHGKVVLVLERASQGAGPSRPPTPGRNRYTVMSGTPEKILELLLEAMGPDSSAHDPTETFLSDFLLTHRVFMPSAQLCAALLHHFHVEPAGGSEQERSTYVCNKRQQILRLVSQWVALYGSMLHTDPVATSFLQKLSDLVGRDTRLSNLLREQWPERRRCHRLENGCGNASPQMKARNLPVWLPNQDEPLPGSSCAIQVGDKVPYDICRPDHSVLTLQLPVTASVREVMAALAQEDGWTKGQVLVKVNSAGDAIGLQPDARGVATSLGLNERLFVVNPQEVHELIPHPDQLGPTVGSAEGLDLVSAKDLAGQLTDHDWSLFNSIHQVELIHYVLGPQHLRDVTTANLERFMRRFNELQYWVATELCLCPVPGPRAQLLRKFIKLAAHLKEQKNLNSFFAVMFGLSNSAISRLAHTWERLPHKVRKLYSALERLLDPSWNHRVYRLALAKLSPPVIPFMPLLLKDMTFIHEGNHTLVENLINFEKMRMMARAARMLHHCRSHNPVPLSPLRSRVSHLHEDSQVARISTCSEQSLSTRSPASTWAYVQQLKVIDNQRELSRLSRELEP
Cytochrome P450 3A4 (Homo sapiens), sequence (P08684 whole entry, looked up): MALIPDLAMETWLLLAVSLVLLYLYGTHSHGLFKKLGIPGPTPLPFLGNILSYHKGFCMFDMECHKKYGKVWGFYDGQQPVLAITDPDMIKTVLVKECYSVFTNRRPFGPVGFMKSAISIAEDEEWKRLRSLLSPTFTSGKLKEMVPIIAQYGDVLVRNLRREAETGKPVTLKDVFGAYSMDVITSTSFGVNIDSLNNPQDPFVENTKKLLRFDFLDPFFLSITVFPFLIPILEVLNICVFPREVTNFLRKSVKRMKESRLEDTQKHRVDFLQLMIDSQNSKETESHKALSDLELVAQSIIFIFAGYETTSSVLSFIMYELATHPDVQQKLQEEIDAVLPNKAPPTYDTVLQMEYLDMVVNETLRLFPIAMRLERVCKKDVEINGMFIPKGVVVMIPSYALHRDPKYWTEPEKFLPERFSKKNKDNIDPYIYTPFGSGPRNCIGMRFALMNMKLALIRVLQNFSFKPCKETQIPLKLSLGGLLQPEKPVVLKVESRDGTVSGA
Furin (Homo sapiens), sequence (P09958 whole entry, looked up): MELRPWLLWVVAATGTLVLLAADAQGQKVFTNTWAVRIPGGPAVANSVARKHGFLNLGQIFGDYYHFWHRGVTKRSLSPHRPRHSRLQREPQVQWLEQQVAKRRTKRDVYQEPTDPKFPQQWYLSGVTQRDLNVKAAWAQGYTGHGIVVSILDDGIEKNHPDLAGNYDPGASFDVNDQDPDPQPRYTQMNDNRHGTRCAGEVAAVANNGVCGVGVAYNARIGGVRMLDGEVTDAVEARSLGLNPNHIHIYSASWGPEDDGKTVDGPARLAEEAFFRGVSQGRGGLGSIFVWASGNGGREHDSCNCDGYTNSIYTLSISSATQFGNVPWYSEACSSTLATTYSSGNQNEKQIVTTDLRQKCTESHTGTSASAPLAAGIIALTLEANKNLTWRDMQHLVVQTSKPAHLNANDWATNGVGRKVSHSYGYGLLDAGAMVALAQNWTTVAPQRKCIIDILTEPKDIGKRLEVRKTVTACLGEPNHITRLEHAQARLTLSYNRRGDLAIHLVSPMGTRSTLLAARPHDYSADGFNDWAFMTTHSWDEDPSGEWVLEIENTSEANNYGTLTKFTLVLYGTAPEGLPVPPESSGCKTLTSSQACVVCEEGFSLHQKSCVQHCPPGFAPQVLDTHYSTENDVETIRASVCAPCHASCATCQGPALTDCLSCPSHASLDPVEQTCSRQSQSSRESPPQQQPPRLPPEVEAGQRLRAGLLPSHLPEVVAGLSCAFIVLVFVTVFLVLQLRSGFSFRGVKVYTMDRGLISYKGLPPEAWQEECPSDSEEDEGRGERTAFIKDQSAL
Calcium and integrin-binding protein 1 (Homo sapiens), sequence (Q99828 whole entry, looked up): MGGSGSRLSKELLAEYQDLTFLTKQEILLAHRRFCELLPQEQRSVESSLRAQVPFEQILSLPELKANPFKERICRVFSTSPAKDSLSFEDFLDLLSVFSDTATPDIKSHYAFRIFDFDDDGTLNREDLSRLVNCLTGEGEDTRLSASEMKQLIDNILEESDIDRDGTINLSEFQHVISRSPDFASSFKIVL

Turning to `CCCCc1nn2c(=O)cc(COC(=O)c3ccc(NC(=O)CCc4ccccc4)cc3)nc2s1`, the Potency entry (with Furin (Homo sapiens); in assay [1]; in assay [3]) was “inactive” throughout. Also, the Potency in assay [2] was 25.1 µM (active).
Take `CCOC(=O)c1ccc(NC(=O)CSc2nc(-c3ccc(OC)cc3)cc(C(F)(F)F)c2C#N)cc1`: the Potency entry (with Furin (Homo sapiens); in assay [4]; in assay [7]) was “inactive” each time. Besides, the molecule was classed as inactive in assay [5], in [6] and in [8].
With `CC[C@@H](C)[C@H](NS(=O)(=O)c1cccc2ccccc12)C(=O)N[C@H](C=O)Cc1c[nH]c2ccccc12`, the Potency result in assay [9] was “inactive”.
As for `c1ccc(COCCCc2cnc[nH]2)cc1`, the Potency result in [9] is “inactive”.
For the molecule `CC(C)=CCCC1(C)C=Cc2c(O)c3c(c(CC=C(C)C)c2O1)OC12C(=CCCC1C(C)(C)O[C@@]2(C/C=C(\C)C(=O)O)C(=O)O)C3=O` (some centres undefined), the Potency entry in [10], in assay [18], in [19], in [20] and in assay [7] was “inactive” throughout. The result in assay [11], in [12], in assay [5] and in assay [6] was inactive. Further, the activity change, negative = inhibition in assay [13] (at 57.5 µM (top of the series)) is 7.82% (inactive). Besides, the max response stood at 0.914% in [13] (measured here: cell count channel max response) and 7.86% in assay [13] (measured here: lipid channel max response). The Potency in [14] is 79.4 µM (active); in [15] it was 19.2 µM (active); in [16], 1.39 µM (active); in assay [17] it was 158 µM (active); in assay [2] it was 22.4 µM (active); in assay [4] it was 55.9 µM (active).
In the case of `COc1cc(O)c2c(=O)cc(-c3ccc(OC)c(-c4c(O)cc(O)c5c(=O)cc(-c6ccc(O)cc6)oc45)c3)oc2c1`, the Potency result in assay [10] was “inactive”. In addition, the Potency is 44.1 µM (active) in assay [15]; 11.2 µM (active) in assay [1]; 35.5 µM (active) in [17]; 112 µM (active) in assay [2]; 16.5 µM (active) in assay [3].
Consider `Clc1cc(OCc2nnc3sc(Cc4ccccc4)nn23)c(Cl)cc1OCc1nnc2sc(Cc3ccccc3)nn12`, for which the Potency was 12.6 µM (active) in [21], 3.55 µM (active) in assay [16], 28.2 µM (active) in assay [17] and 7.94 µM (active) in assay [2]. Besides, the Potency entry in assay [3] is “inactive”.
Regarding `Cc1cc(C)c(N(Cc2ccccc2)S(=O)(=O)c2ccc(OCCNC(=O)c3cc4ccccc4o3)cc2)c(C(=O)NO)c1`, the Potency result in assay [9] is “inactive”.
Regarding `CC12CCC3C(CCC4CC(O)CCC43C)C1CC=C2c1ccccc1` (centres undefined), in [9], the Potency result is “inactive”.
Turning to `O=C(O)c1cc(N(Cc2ccccc2O)Cc2cc(O)ccc2O)ccc1O`, the Potency result in assay [9] is “inactive”.
As for `O=C(O)c1cc(Oc2ccc([N+](=O)[O-])cc2)cc(Oc2ccc([N+](=O)[O-])cc2)c1`, the Potency entry in assay [9] was “inactive”.
Consider `O=C(OCC#CCSc1nnc(-c2ccc(Cl)cc2)o1)c1ccc(F)cc1`, for which the Potency entry in assay [21], in [15] and in [3] was “inactive” in each case. Further, the outcome in assay [22] was inactive.
